The text below walks through data of PubChem BioAssay (Tox21).

Assay [1] can be described thus: qHTS assay for small molecule agonists of the p53 signaling pathway (AID 651631; calls by dose curve; note: nearly all actives have a fitted effect of over 15% in size; note: potency is the fitted concentration of half-maximal effect). The conditions noted are these: HCT-116 p53RE-bla reporter, beta-lactamase FRET ratio, 16 h; series mostly up to 73.3 µM. The method, boiled down:
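Quantitative high-throughput format: 4,000 p53RE-bla HCT-116 cells/well, 5 h pre-incubation, 16 h compound exposure at 37 °C, 2 h room-temperature substrate step, fluorescence intensity measured.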
In general terms: qHTS replaces the single test concentration by a dilution series.

Assay [2] is described as follows: qHTS assay for small molecules that induce genotoxicity in human embryonic kidney cells expressing luciferase-tagged ATAD5 (AID 651632). Note: nearly all actives have a fitted effect of over 15% in size. The conditions noted are these: HEK293T ATAD5-luciferase induction, 16 h; series mostly up to 83.3 µM. The method, boiled down:
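Cells were seeded at 2,000 per well, dosed with compound, and incubated 16 hr at 37C in 5% CO2. Luciferase activity was then quantified after a 30 min room-temperature incubation with Amplite.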

A short description of assay [3]: qHTS assay for small molecule agonists of the p53 signaling pathway - cell viability (AID 651633; calls by dose curve; note: nearly all actives have a fitted effect of over 30% in size). The conditions noted are these: p53RE-bla HCT-116 viability, ATP luminescence, 16 h; series mostly up to 83.3 µM. The method, boiled down: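 p53RE-bla cells, seeded at 4,000 per well and rested 5 h at 37 C/5% CO2, received compounds in DMSO for 16 h at 37 C. CellTiter-Glo was then added, and luminescence was read after 30 min at room temperature to gauge cytotoxicity.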

A short description of assay [4]: qHTS assay to test for compound auto fluorescence at 590 nm (red) in HepG2 cells (AID 720674). The conditions noted are these: HepG2 autofluorescence, red 540/590 nm, 1 h; series mostly up to 91.3 µM. The method, boiled down:
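Intrinsic compound fluorescence in the red window (Ex/Em 540/590 nm) is measured in attached HepG2 cells exposed for 1 hr, DMSO vehicle as baseline, benchmarked to Rose Bengal sodium.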

Assay [5] is described as follows: qHTS assay to test for compound auto fluorescence at 460 nm (blue) in HEK293 cells (AID 720678). The conditions noted are these: blue autofluorescence 405/460 nm; series mostly up to 91.3 µM. The method, boiled down: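 HEK293 cells (2,000 per well, medium with 10% dialyzed FBS) attached for 4-5 hr at 37C, then received compound and stood overnight at 37C, 5% CO2. Blue fluorescence was read at Ex/Em 405/460 nm and expressed relative to triamterene.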

Assay [6] can be described thus: qHTS assay to test for compound auto fluorescence at 590 nm (red) in HEK293 cells (AID 720679). Particulars: red autofluorescence 540/590 nm; series mostly up to 91.3 µM. The essentials:
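HEK293 cells (2,000/well, medium with 10% dialyzed FBS) attached for 4-5 hr at 37C, received 23 nL compound and were incubated overnight at 37C, 5% CO2. Red fluorescence was then read at 540/590nm Ex/Em, referenced to Rose Bengal sodium.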

Assay [7] is described as follows: qHTS assay to test for compound auto fluorescence at 535 nm (green) in HEK293 cells (AID 720680). Particulars: green autofluorescence 485/535 nm; series mostly up to 91.3 µM.
Assay [8] can be described thus: qHTS assay to test for compound auto fluorescence at 460 nm (blue) in HEK293 cell free culture (AID 720681). Particulars: cell-free medium, autofluorescence 405/460 nm (blue); series mostly up to 91.3 µM. The essentials: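 Test compounds were pinned into cell-free culture medium (DMEM with 10% FBS) and fluorescence was read directly at Ex/Em 405/460 nm. Signals were expressed as fluorescence equivalents of triamterene, with DMSO vehicle as control.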

The nature of assay [9]: qHTS assay to test for compound auto fluorescence at 535 nm (green) in HEK293 cell free culture (AID 720682). The conditions noted are these: cell-free medium, green autofluorescence 485/535 nm, active compounds read high; series mostly up to 91.3 µM. The essentials:
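Measurement is a direct plate read of green fluorescence (485 nm in, 535 nm out) after compound addition to serum-supplemented DMEM lacking cells, with fluorescein used to express intensities.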

Assay [10] in a line: qHTS assay to test for compound auto fluorescence at 590 nm (red) in HEK293 cell free culture (AID 720683). The conditions noted are these: cell-free medium autofluorescence, Ex540/Em590 red; series mostly up to 91.3 µM. The essentials: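 Tox21 10K library compounds were pinned into cell-free DMEM with 10% FBS and fluorescence was read at excitation 540 nm. Activity is expressed as Rose Bengal sodium equivalency.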

A short description of assay [11]: qHTS assay to test for compound auto fluorescence at 590 nm (red) in HepG2 cell free culture (AID 720684). The conditions noted are these: cell-free medium autofluorescence, red 540/590 nm; series mostly up to 91.3 µM. The essentials: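 Readout: intrinsic compound fluorescence at 590 nm emission after 540 nm excitation, scaled to Rose Bengal sodium. Matrix was cell-free MEM with 10% FBS; DMSO vehicle wells served as control.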

A short description of assay [12]: qHTS assay to test for compound auto fluorescence at 460 nm (blue) in HepG2 cell free culture (AID 720685). Particulars: Cell-free culture medium, blue autofluorescence 405/460 nm; series mostly up to 91.3 µM. The essentials:
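Cell-free plates of MEM plus 10% FBS received 23 nL compound or DMSO vehicle; blue-channel (405/460 nm) intensity scored against triamterene as reference fluorophore.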

Assay [13] in a line: qHTS assay to test for compound auto fluorescence at 535 nm (green) in HepG2 cell free culture (AID 720686). The conditions noted are these: Cell-free medium, green autofluorescence 485/535 nm; series mostly up to 91.3 µM.
A short description of assay [14]: qHTS assay to test for compound auto fluorescence at 460 nm (blue) in HepG2 cells (AID 720687). Particulars: autofluorescence 405/460 nm, 1 h; series mostly up to 91.3 µM. The method, boiled down: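 Cells (2,000/well in MEM with 10% FBS) attached overnight at 37 C, then were exposed to compound or DMSO for 1 hr at 37 C, 5% CO2. Fluorescence read at Ex/Em 405/460 nm, expressed as triamterene-equivalent signal.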

A short description of assay [15]: qHTS assay for small molecules that induce genotoxicity in human embryonic kidney cells expressing luciferase-tagged ATAD5 - cell viability (AID 651634; calls by dose curve; note: nearly all actives have a fitted effect of over 25% in size). The conditions noted are these: HEK293T ATAD5-luc cells viability, CellTiter-Fluor, 15.5 h; series mostly up to 83.3 µM. The essentials: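 Cells (HEK293T, luciferase-tagged ATAD5) are seeded at 2,000 per well, dosed with compound or DMSO vehicle, and incubated 15.5 hr at 37C and 5% CO2. CellTiter-Fluor is added for 30 min before fluorescence is measured.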

Assay [16] can be described thus: qHTS assay for small molecule disruptors of the mitochondrial membrane potential - cell viability (AID 720634; calls by dose curve;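 note: human HepG2 liver cancer cells; nearly all actives have a fitted effect of over 20% in size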). The conditions noted are these: HepG2 viability, ATP luminescence (CellTiter-Glo), 1 h; series mostly up to 83.2 µM. The method, boiled down: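 Cytotoxicity was measured by ATP quantitation in HepG2 wells that had first been treated with compound for 1 hr and stained with m-MPI dye; CellTiter-Glo incubation was 30 min at room temperature.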

Assay [17] can be described thus: qHTS assay to test for compound auto fluorescence at 535 nm (green) in HepG2 cells (AID 720675). Particulars: green autofluorescence 485/535 nm, 1 h; series mostly up to 91.3 µM.
Assay [18] deals with Glucocorticoid receptor (Homo sapiens) (UniProt P04150). The experiment in a line: qHTS assay to identify small molecule agonists of the glucocorticoid receptor (GR) signaling pathway (AID 720691; active = well fitted activation curve with a large enough effect in the signal ratio in the repeat runs, not every such curve was filed as active; the % refers to the signal ratio). Particulars: GR-bla HeLa, beta-lactamase reporter ratio, 18 h; activation: at 62.4 µM (top of the series) unless noted. The method, boiled down:
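Steps: seed GR-bla HeLa cells, incubate 4 h at 37 C/5% CO2; pin-transfer DMSO-dissolved compounds; incubate 18 h at 37 C; add LiveBLAzer B/G FRET substrate; after 2 h at room temperature, measure fluorescence.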

Assay [19] in a line: qHTS assay for small molecule disruptors of the mitochondrial membrane potential (AID 720635). Particulars: HepG2 mitochondrial membrane potential, Mito-MPS dye ratio; series mostly up to 83.2 µM. The essentials: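 HepG2 cells (2,000/well) attached overnight at 37C, then took compound for 1 hr at 37C, 5% CO2. Mito-MPS dye was added for 30 min; fluorescence was read at 490/535 nm (monomers) and 540/590 nm (aggregates).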

The target of assay [20] is Glucocorticoid receptor (Homo sapiens) (UniProt P04150). The experiment in a line: qHTS assay to identify small molecule antagonists of the glucocorticoid receptor (GR) signaling pathway (AID 720692; active = well fitted inhibition curve with a large enough effect in the signal ratio in the repeat runs, not every such curve was filed as active; the % refers to the signal ratio). Particulars: GR-bla HeLa, beta-lactamase FRET ratio, dexamethasone-stimulated, 18 h; series mostly up to 58.5 µM. The essentials:
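Antagonism was scored as loss of dexamethasone-driven (5 nM final) reporter signal in HeLa cells bearing a glucocorticoid response element–beta-lactamase construct, after 18 h compound exposure at 37 C and 2 h FRET substrate loading.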

A number with no mark means an inactive call. Inconclusive results are not listed. Calls of active or inactive are those of the source. Unless noted, calls come from the whole dose curve; as a rule, active = well fitted curve in the direction sought with a large enough effect in the repeat runs; inconclusive = weak or mixed curves; inactive = no such curve, though single readings can be large; an effect the other way counts as inactive or inconclusive.
% is set by controls: 0 for no effect and ±100 for the full control effect.

Sequence of Glucocorticoid receptor (Homo sapiens) (P04150 whole entry, looked up): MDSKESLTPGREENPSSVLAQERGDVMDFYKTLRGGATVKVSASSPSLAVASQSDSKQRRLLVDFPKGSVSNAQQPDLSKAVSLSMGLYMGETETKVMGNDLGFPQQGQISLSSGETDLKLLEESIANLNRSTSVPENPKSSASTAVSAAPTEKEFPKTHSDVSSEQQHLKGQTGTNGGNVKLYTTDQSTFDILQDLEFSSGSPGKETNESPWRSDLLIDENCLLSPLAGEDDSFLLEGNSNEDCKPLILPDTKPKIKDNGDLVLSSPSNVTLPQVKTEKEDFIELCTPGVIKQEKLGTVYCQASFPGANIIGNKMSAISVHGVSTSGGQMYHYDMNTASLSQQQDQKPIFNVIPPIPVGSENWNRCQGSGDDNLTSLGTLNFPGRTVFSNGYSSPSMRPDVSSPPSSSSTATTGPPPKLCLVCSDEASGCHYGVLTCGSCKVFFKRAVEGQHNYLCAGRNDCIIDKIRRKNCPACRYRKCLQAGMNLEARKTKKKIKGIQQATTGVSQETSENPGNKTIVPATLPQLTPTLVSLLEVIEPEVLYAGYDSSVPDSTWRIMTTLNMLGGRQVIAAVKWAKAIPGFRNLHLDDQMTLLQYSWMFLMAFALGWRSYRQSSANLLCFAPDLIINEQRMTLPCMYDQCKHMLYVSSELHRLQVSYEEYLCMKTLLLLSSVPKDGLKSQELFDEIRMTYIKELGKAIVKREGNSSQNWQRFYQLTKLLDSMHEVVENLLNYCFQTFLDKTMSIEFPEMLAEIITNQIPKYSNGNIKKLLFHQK

Take `CCCCc1nc2cccnc2n1Cc1ccc(-c2ccccc2-c2nnn[nH]2)cc1`: the Potency result in assay [1], in assay [2], in assay [3], in assay [4], in assay [6] and in [10] was “inactive” throughout. Moreover, the Potency entry in assay [11] and in assay [13] was “inactive” each time. Further, the result in assay [5], in [7], in assay [8], in assay [9], in [12] and in assay [14] was inactive.
Take `c1ccc(C(O[C@H]2CCCN(CCc3ccc4c(c3)OCO4)C2)c2ccccc2)cc1`: the Potency entry in [1], in [2], in assay [15], in assay [16], in [4] and in assay [17] was “inactive” each time. The Potency result in [6], in [11], in assay [13] and in [18] was “inactive” throughout. Besides, the outcome in [5], in assay [7], in assay [8], in assay [9], in assay [12] and in assay [14] was inactive.
As for `Nc1cccc(S(=O)(=O)c2cccc(N)c2)c1`, the Potency result in assay [1], in assay [2], in assay [15], in [6], in assay [10] and in assay [11] was “inactive” each time. Besides, the Potency entry in assay [13] and in assay [18] was “inactive” in each case. For the same compound, the result in assay [5], in assay [7], in assay [8], in assay [9], in assay [12] and in [14] was inactive.
`CC(=O)OC[C@H]1O[C@@H](n2ncc(=O)[nH]c2=O)[C@H](OC(C)=O)[C@@H]1OC(C)=O`: the Potency in assay [1] is 1.88 µM (active). Further, the Potency entry in assay [2], in assay [15], in assay [16], in assay [19], in [4] and in assay [17] was “inactive” each time. For the same compound, the Potency result in [6], in assay [10], in assay [11] and in [13] was “inactive” throughout. Further, the call in [5], in assay [7], in [8], in [9] and in assay [14] was inactive.
For the compound `CNCCCN1c2ccccc2CCc2ccccc21`, the Potency result in assay [1], in assay [2], in assay [3] and in [16] was “inactive” in each case. For the same compound, in [4], the fluorescence, relative to Rose Bengal is -0.337% [at 18.6 µM]. Besides, the fluorescence, % of fluorescein control in assay [17] was 0.0155% [at 18.6 µM]; in assay [13], -0.0226% [at 18.6 µM]. Moreover, the fluorescence, % of triamterene in assay [5] is 0.119% [at 18.6 µM]. Further, the fluorescence, % of fluorescent control was 0.0732% [at 18.6 µM] in assay [6], 0.0052% [at 18.6 µM] in assay [10] and 0.0417% [at 18.6 µM] in [14]. Also, in [7], the fluorescence, % of fluorescein was -0.0036% [at 18.6 µM]. Moreover, the activity change in assay [9] was 0.0761% [at 18.6 µM]. For the same compound, the fluorescence, % of Rose Bengal in assay [11] is 0.569% [at 18.6 µM].
For `CCCCC1=NC2(CCCC2)C(=O)N1Cc1ccc(-c2ccccc2-c2nn[nH]n2)cc1`, the Potency result in [1], in assay [2], in assay [15], in [16], in [4] and in assay [17] was “inactive” throughout. Also, the Potency entry in assay [6], in assay [10], in assay [11] and in assay [13] was “inactive” throughout. In addition, the compound was called inactive in assay [5], in assay [7], in assay [8], in [12] and in assay [14].
Consider `Cn1c(=O)cc(Oc2ccc(F)cc2F)c2cnc(NCC(C)(C)O)nc21`, for which the Potency result in assay [1], in assay [2], in assay [3], in assay [15], in assay [4] and in assay [6] was “inactive” in each case. For the same compound, the Potency entry in [10], in assay [11], in assay [13], in assay [18] and in assay [20] was “inactive” throughout. Besides, the outcome in assay [5], in [7], in assay [8], in assay [12] and in assay [14] was inactive.
As to `CCOc1ccc(N)c([N+](=O)[O-])c1`, the Potency entry in assay [1], in assay [2], in assay [16], in [19], in assay [4] and in assay [17] was “inactive” each time. The Potency entry in [6], in [10], in assay [11] and in [13] was “inactive” in each case. Further, the compound was called inactive in [5], in assay [7], in assay [8], in assay [9] and in assay [14].
